Experimental data reported in the supplement of paper PMC11732987, “Enantioselective OTUD7B fragment discovery through chemoproteomics screening and high-throughput optimisation” (Communications Chemistry, 2025).

Key:
Assay in all cases: log2 ratio of Biotin-Ahx-Ub-VS probe labelling (fragment/DMSO); higher = less target engagement (more negative = stronger competition), active = hit call of the paper (q ≤ 0.05, log2 ratio ≤ -1)
Settings in all cases: compound concentration: 200 uM; treatment time: 3 h
USP19 = target: T1, USP19 (UniProt O94966)
T1 sequence (whole entry): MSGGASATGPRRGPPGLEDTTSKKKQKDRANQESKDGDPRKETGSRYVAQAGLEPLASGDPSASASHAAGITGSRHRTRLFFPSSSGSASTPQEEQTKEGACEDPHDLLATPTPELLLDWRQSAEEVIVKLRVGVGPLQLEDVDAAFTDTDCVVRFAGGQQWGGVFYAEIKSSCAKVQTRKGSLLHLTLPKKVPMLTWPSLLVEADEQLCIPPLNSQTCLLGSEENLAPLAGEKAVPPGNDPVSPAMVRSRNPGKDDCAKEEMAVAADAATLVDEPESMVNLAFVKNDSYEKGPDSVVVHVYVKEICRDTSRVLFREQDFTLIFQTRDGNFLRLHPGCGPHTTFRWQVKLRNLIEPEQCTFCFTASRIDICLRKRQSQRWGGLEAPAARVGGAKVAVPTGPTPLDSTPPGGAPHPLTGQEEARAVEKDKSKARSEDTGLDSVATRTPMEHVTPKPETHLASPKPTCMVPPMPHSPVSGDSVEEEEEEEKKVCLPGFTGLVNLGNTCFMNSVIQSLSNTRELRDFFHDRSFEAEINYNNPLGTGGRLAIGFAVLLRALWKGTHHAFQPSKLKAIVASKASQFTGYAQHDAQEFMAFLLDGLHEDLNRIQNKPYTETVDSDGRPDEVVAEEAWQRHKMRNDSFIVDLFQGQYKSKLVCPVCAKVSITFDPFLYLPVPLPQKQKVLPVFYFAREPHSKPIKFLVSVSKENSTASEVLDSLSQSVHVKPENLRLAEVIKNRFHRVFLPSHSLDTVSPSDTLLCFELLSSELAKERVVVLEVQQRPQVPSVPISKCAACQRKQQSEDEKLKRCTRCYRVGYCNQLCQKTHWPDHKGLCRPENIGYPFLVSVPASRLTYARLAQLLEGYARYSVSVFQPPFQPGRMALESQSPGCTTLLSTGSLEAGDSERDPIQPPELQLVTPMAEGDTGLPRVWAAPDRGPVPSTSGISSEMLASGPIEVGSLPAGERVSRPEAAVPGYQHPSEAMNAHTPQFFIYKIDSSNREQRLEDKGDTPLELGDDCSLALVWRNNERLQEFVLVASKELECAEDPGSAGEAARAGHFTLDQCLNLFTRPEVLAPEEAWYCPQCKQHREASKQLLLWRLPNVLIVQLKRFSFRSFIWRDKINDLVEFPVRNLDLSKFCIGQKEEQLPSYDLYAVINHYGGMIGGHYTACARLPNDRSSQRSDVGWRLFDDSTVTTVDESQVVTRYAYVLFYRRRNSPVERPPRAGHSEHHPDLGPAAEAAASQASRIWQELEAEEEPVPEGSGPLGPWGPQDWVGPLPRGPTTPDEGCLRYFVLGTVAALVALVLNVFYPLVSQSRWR
Method in brief: (§1)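 HEK293T lysate in Tris/CHAPS/IGEPAL buffer with protease inhibitors (495 µg per sample) was given fragment at 200 µM or vehicle for 3 h, in triplicate. It then received Biotin-Ahx-Ub-VS at 0.5 µM final for 1 h. Labelled DUBs were NeutrAvidin-enriched, digested with LysC and trypsin, and run by diaPASEF LC-MS/MS. Values are average log2 fragment/vehicle ratios by unpaired t-test on global-median-normalised Spectronaut quantities of proteins with ≥2 unique peptides.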

USP24 = USP24 (UniProt Q9UPU5)
Method in brief: as §1

USP25 = target: T2, USP25 (UniProt Q9UHP3)
T2 sequence (whole entry): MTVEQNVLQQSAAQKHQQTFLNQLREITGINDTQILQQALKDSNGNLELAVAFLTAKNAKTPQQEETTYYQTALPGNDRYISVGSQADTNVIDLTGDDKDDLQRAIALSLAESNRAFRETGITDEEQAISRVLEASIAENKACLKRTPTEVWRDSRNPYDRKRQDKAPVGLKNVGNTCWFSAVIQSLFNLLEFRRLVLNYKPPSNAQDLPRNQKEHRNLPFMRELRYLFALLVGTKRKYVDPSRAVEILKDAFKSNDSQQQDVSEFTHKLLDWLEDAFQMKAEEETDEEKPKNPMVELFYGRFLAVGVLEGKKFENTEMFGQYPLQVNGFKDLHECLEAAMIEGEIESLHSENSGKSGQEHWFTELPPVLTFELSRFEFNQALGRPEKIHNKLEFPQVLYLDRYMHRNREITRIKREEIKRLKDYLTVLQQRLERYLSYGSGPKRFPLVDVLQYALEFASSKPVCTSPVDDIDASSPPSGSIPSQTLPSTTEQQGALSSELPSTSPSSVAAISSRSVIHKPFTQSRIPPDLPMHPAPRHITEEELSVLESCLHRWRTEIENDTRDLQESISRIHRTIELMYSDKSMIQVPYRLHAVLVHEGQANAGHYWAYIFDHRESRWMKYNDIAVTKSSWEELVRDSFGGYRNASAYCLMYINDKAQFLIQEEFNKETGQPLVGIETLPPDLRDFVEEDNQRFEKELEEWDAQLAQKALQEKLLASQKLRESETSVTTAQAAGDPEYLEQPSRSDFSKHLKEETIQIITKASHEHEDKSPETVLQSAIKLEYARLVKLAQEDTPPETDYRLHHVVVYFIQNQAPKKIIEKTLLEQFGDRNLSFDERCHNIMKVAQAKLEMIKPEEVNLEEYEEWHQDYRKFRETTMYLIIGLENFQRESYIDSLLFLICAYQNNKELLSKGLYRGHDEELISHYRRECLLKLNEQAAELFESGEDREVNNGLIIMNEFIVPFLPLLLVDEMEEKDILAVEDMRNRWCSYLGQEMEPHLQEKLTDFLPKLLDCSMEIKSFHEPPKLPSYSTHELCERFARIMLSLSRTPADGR
Method in brief: as §1

USP28 = target: T3, USP28 (UniProt Q96RU2)
T3 sequence (whole entry): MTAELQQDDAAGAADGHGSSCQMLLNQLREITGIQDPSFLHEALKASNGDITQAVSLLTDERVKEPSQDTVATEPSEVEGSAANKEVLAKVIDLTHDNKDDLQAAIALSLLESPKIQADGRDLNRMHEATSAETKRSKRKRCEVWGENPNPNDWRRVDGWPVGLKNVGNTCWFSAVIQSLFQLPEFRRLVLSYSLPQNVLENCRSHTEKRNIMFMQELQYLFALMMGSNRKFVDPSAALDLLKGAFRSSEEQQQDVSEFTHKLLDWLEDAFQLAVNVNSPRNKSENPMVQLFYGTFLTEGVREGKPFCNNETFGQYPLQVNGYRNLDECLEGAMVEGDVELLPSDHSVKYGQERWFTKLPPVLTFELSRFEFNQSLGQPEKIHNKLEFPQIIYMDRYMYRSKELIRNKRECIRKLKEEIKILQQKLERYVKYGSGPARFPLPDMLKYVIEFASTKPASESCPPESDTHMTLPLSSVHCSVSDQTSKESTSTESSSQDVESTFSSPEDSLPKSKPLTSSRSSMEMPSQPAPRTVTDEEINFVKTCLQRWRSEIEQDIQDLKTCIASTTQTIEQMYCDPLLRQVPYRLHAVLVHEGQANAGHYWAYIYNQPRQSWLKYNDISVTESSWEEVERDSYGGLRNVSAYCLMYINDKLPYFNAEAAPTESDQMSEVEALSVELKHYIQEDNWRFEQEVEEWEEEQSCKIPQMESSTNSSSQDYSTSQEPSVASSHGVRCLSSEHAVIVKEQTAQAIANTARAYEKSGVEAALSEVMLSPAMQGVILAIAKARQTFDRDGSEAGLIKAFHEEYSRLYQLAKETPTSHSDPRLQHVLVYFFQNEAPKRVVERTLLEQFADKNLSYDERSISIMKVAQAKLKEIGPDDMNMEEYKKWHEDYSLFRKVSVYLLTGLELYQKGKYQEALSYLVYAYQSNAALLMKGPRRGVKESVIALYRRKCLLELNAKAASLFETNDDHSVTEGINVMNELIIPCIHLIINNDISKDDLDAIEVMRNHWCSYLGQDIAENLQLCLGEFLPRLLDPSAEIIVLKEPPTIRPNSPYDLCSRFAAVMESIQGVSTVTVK
Method in brief: as §1

Measured: log2 ratio of Biotin-Ahx-Ub-VS probe labelling

USP24, sequence (Q9UPU5 whole entry): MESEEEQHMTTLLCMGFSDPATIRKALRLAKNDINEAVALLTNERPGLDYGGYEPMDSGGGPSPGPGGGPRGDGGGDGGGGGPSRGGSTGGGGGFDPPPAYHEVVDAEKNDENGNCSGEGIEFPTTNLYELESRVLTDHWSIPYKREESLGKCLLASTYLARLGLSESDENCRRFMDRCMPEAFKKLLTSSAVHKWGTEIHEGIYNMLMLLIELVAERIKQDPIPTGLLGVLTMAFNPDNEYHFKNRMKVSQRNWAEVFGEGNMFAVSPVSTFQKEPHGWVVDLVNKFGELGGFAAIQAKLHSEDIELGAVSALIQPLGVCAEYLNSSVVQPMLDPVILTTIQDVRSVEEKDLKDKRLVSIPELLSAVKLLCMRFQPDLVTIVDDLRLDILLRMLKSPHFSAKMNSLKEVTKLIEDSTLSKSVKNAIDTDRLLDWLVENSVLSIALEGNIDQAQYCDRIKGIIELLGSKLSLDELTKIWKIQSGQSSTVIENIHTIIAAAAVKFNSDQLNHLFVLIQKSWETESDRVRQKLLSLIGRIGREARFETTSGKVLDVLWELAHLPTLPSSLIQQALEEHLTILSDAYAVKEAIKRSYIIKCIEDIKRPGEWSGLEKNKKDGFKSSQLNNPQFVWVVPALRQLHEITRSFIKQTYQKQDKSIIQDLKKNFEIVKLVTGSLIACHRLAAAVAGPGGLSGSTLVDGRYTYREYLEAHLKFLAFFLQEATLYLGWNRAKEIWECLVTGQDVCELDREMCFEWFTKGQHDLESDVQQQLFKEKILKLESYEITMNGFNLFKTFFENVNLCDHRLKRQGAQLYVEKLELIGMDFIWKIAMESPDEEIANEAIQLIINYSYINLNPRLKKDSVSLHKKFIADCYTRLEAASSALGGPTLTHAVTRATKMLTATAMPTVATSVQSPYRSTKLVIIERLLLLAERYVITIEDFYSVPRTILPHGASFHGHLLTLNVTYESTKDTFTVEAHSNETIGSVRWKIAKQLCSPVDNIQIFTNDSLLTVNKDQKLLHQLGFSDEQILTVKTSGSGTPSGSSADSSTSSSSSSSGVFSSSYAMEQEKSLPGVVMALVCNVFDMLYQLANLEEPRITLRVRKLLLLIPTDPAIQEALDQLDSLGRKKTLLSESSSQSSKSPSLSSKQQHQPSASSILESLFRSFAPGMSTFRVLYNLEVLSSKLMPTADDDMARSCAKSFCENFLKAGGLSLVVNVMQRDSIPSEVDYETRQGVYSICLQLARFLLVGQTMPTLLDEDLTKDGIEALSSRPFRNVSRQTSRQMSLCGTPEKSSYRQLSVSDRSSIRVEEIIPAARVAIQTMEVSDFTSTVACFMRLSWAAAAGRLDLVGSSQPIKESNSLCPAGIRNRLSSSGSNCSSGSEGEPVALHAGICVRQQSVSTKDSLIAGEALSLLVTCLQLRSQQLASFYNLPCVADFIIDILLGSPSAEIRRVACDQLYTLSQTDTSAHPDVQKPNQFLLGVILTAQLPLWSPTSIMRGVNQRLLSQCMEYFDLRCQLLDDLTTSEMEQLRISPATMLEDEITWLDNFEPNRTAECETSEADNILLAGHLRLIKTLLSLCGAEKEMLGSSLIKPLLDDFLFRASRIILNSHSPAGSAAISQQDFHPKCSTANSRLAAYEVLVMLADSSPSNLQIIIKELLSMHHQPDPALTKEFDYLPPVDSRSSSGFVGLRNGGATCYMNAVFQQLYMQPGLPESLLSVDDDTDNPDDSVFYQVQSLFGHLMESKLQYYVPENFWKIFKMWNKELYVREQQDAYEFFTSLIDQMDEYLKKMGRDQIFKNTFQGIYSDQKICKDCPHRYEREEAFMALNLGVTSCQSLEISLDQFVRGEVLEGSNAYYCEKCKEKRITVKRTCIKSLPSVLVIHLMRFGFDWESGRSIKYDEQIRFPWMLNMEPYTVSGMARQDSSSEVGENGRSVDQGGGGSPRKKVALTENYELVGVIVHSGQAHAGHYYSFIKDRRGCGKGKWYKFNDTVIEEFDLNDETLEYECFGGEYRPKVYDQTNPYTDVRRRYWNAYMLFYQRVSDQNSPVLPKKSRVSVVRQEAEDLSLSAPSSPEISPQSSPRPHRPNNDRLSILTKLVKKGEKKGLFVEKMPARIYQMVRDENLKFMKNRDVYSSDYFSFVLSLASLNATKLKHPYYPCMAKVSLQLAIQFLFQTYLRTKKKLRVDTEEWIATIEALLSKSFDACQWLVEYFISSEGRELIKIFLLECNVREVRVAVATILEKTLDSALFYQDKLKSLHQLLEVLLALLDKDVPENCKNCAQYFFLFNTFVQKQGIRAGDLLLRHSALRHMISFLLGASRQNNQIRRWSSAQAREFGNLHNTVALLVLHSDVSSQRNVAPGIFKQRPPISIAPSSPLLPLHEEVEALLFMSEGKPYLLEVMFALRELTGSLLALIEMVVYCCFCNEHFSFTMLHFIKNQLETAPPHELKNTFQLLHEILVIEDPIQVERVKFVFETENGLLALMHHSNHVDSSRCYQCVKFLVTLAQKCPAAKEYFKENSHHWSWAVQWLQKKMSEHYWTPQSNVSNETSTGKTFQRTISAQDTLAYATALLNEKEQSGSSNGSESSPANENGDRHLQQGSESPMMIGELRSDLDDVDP

Cc1nc(CNC(=O)CCl)c2ccccn12.Cl
inactive: USP19 -0.106 | USP24 -0.108 | USP25 -0.0552 | USP28 -0.23
